Screening data (PubChem)
A selection: hits, their analogues and other compounds. The true share with any hit is near 9.4%.
HTT aggregate: qHTS Multiplex Assay to Identify Dual Action Probes in a Cell Model of Huntington: Aggregate Formation (GFP); PC12 HttQ103-GFP aggregates, Acumen cytometry, 40 h; Potency, µM (series often up to 46.1 µM), usual class: inhibitors; 220,000 compounds, 1.1% hits; AID 1688, 2009; note: nearly all actives have a fitted effect of over 60% in size
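PC12 cells stably carrying ecdysone-inducible HTT exon 1 Q103–GFP were induced with tebufenozide (100 nM final) and treated with library compounds in titration. GFP aggregates in lysates were counted by laser scanning cytometry.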
ALDH1A1 inh-1: qHTS Assay for Inhibitors of Aldehyde Dehydrogenase 1 (ALDH1A1) | 220,000 compounds, 7.3% hits | AID 1030, 2008 | Potency, µM (top dose mostly 75.3 µM), actives largely listed as inhibitors | Purified ALDH1A1, NADH fluorescence, propionaldehyde substrate | Aldehyde dehydrogenase 1A1 (Homo sapiens), P00352; active = well fitted inhibition curve with a large enough effect, not every such curve was filed as active; inconclusive = small, poorly fitted or top-dose-only effect, or another doubt; inactive = no such curve, though single readings can be large or run the other way
Target sequence (P00352 whole entry, looked up): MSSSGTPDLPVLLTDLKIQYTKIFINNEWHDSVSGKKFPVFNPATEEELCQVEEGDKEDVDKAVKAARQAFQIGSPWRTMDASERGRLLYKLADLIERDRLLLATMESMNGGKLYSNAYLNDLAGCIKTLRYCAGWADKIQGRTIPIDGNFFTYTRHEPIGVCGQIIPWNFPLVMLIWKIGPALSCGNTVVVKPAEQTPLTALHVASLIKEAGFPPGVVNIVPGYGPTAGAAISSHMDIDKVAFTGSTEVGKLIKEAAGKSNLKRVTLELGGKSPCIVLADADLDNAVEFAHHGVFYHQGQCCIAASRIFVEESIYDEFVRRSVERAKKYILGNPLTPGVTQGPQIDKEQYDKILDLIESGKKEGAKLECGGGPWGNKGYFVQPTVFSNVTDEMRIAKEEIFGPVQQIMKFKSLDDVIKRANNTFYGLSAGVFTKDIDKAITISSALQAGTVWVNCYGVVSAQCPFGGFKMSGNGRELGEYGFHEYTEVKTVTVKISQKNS
IMPase inh: qHTS Assay for Identifying the Cell-Membrane Permeable IMPase Inhibitors | Inositol monophosphatase 1 (Rattus norvegicus), P97697 | CHO-M1 cells, IP1 accumulation, HTRF TR-FRET ratio | 120,000 tested, under 10 active | inhibition (IP1 accumulation), % at 46.1 µM; active = well fitted curve in the direction sought with a large enough effect in the signal ratio, not every such curve was filed as active; inconclusive = small, poorly fitted or top-dose-only effect, or a change in a side signal; inactive = no such curve, though single readings can be large or run the other way; the % refers to the signal ratio;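 note: cells stimulated with carbachol in lithium chloride buffer; higher means more IMPase inhibition seen as more IP1 and lower FRET ratio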
Target sequence (P97697 whole entry, looked up): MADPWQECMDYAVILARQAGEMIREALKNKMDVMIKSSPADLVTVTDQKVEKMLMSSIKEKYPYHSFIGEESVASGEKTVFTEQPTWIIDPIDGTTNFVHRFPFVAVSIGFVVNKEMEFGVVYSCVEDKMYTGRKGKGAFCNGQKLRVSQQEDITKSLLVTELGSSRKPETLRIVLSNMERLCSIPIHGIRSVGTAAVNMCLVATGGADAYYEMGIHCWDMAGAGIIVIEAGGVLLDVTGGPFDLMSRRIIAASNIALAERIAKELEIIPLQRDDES
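Measured: the HTRF emission ratio (665/620 nm) plus the 620 nm donor channel, each fitted to the Hill equation to give AC50. Cells were CHO-M1 given compounds up to 46 uM and a 30 min carbachol stimulation at 37C.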
HPGD inh: qHTS Assay for Inhibitors of HPGD (15-Hydroxyprostaglandin Dehydrogenase). Potency, µM, hits mostly inhibitors. 150,000 compounds, 4.3% hits. AID 894, 2007. purified HPGD, NADH fluorescence kinetic, PGE2 substrate; active = well fitted inhibition curve with a large enough effect, not every such curve was filed as active; inconclusive = small, poorly fitted or top-dose-only effect, or another doubt; inactive = no such curve, though single readings can be large or run the other way
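20 nM HPGD preincubated 15 min at room temperature with compound in 50 mM Tris-HCl pH 8, 0.01% Tween 20. Started with 1 mM NAD+ and 30 uM prostaglandin E2; NADH fluorescence (360/450 nm) read 5 times over 30-s intervals, last minus first.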
IMPase Li cell: qHTS Assay for Identifying the Cell-Membrane Permeable IMPase Inhibitors: Potentiation with Lithium; Potency, µM (series often up to 59.4 µM), hits mostly inhibitors; CHO-M1 cells, IP1 TR-FRET (IP-One), carbachol + lithium; AID 1457, 2008; 210,000 compounds, 0.35% hits;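 note: IP1 builds up when IMPase is blocked and the TR-FRET signal falls; nearly all actives have a fitted effect of over 50% in size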
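Readout is a homogeneous TR-FRET IP1 immunoassay (Ex 320, Em 665 and 620), where raised cytosolic IP1 lowers signal. Cells were CHO-M1 treated 30 min at 37C with test compounds plus a little lithium; AC50 values came from Hill-equation fitting.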
HTT ATP protect: qHTS Multiplex Assay to Identify Dual Action Probes in a Cell Model of Huntington: Cytoprotection (ATP) | PC12 HTT-Q103 induced, cytoprotection, ATP luminescence, 40 h | Potency, µM (highest dose often 56.4 µM), actives largely listed as activators | 230,000 compounds, 0.14% hits | AID 1471, 2008; note: nearly all actives have a fitted effect of over 45% in size
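Huntington model: PC12 line, ecdysone-inducible HTTQ103 exon1–GFP, tebufenozide 100 nM. Test articles in a dose series. Endpoint luminescence from cellular ATP.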
ALDH1A1 inh-2: Inhibitors of Aldehyde Dehydrogenase 1 (ALDH1A1): Followup Confirmation and Counterscreen; purified ALDH1A1, NADH fluorescence, propionaldehyde/NAD+; shares compounds with ALDH1A1 inh-1; AID 493210, 2011; 90 compounds, 90% hits; Potency, µM (top dose mostly 57.1 µM), usual class: inhibitors; calls by dose curve
Numbers stand for hits; [ ] = remark or other dose. Unless noted, calls come from the whole dose curve; as a rule, active = well fitted curve in the direction sought with a large enough effect; inconclusive = small, poorly fitted or top-dose-only effect, or another doubt; inactive = no such curve, though single readings can be large; an effect the other way counts as inactive or inconclusive.

What do the screens show for `CC(C)(C)N=C1NN=C(c2ccc(Cl)cc2)CS1`?
HTT aggregate: inactive[9.22 µM]; HTT ATP protect: inactive[10 µM]

Results for COc1ccc(-c2cc(=O)c3c(O)c(OC)c(OC)c(OC)c3o2)cc1 ?
ALDH1A1 inh-1: 0.11µM; HPGD inh: inactive; IMPase Li cell: inactive; ALDH1A1 inh-2: 0.63µM

Results for CCN1C(=O)c2cccc3c(S(=O)(=O)NCc4cccnc4)ccc1c23 ?
HTT aggregate: inactive; ALDH1A1 inh-1: inconclusive; IMPase inh: inactive; HPGD inh: inactive; IMPase Li cell: inactive; HTT ATP protect: inactive

What do the screens show for `CCCCCn1c(SCCc2ccccc2)nc2c1c(=O)[nH]c(=O)n2C`?
HTT aggregate: inactive; ALDH1A1 inh-1: inconclusive; IMPase inh: inactive; HPGD inh: inactive; IMPase Li cell: inactive; HTT ATP protect: inactive[10 µM]

What do the screens show for `Cc1ccc(NCCC(=O)c2cccc([N+](=O)[O-])c2)c(C)c1`?
HTT aggregate: inactive; ALDH1A1 inh-1: 0.13µM; IMPase inh: inconclusive; HPGD inh: inactive; IMPase Li cell: inactive; HTT ATP protect: inactive[10 µM]; ALDH1A1 inh-2: 0.4µM

What do the screens show for `CC1(C)CC(=O)CC(C2(O)C(=O)N(Cc3ccccc3)c3ccccc32)O1` (configuration not stated)?
HTT aggregate: inactive; ALDH1A1 inh-1: 0.063µM; IMPase inh: inactive; HPGD inh: inactive; IMPase Li cell: inactive; HTT ATP protect: inactive[10 µM]; ALDH1A1 inh-2: 0.32µM

How did Cc1csc(NC(=O)Cc2ccccc2[N+](=O)[O-])n1 do in these assays?
HTT aggregate: inactive; ALDH1A1 inh-1: inactive; HPGD inh: inactive; IMPase Li cell: inactive; HTT ATP protect: inactive[10 µM]

Results for COCCn1c(=O)[nH]c(=O)c2c1nc(-c1cc(Br)c3c(c1)OCO3)n2Cc1ccccc1 ?
HTT aggregate: inactive; ALDH1A1 inh-1: 0.11µM; IMPase Li cell: inactive; HTT ATP protect: inactive[10 µM]; ALDH1A1 inh-2: 0.079µM

How did CC1(C)OC2CC3C4CCC5=CC(=O)C=C[C@@]5(C)[C@]4(F)C(O)C[C@@]3(C)[C@]2(C(=O)CO)O1 (some centres not stated) do in these assays?
ALDH1A1 inh-1: inactive; HPGD inh: inactive; IMPase Li cell: inactive; HTT ATP protect: inactive

Results for Cc1ccccc1-c1nccc(NCc2cccs2)n1 ?
ALDH1A1 inh-1: inconclusive; IMPase Li cell: inactive; HTT ATP protect: inactive

How did COc1ccc(OC)c(-n2nnnc2SCC(=O)Nc2ccc3c(c2)OCCO3)c1 do in these assays?
HTT aggregate: inactive; ALDH1A1 inh-1: 0.063µM; IMPase inh: inactive; HTT ATP protect: inactive; ALDH1A1 inh-2: 0.1µM

What do the screens show for `O[C@H]1[C@H]2c3cc4c(cc3CN3CCC(=C[C@@H]1O)[C@H]23)OCO4`?
ALDH1A1 inh-1: inactive; IMPase Li cell: inactive; HTT ATP protect: inactive

How did COC1(C)CCC2OC2(C)CCC2C1CC2(C)C (configuration not stated) do in these assays?
ALDH1A1 inh-1: inconclusive; HPGD inh: inactive; IMPase Li cell: inactive

How did C#CCCCO/N=C1/C[C@@H](O)[C@@H](O)[C@@H]2[C@H]3C(=O)N(c4ccc(F)cc4F)C(=O)[C@@H]3CC[C@H]12 do in these assays?
ALDH1A1 inh-1: inactive[13.5 µM]; HTT ATP protect: inactive[10 µM]

How did COc1cccc(O)c1O do in these assays?
ALDH1A1 inh-1: 0.45µM; HPGD inh: 16µM; IMPase Li cell: inactive; ALDH1A1 inh-2: 1.6µM

Results for CCCN1C(=O)c2ccc(C(=O)NC3CCCCC3)cc2C1=O ?
HTT aggregate: inactive; ALDH1A1 inh-1: inconclusive; IMPase inh: inactive; HPGD inh: inactive; IMPase Li cell: inactive; HTT ATP protect: inactive[10 µM]; ALDH1A1 inh-2: 0.35µM

Results for CCOC(=O)N1CCN(Cc2nc3c(c(=O)n(C)c(=O)n3C)n2CCCc2ccccc2)CC1 ?
HTT aggregate: inactive; ALDH1A1 inh-1: 0.63µM; IMPase inh: inactive; HPGD inh: inactive; IMPase Li cell: inactive; HTT ATP protect: inactive[0.074 µM]; ALDH1A1 inh-2: 0.63µM

Results for Cc1ccc2oc(-c3ccccc3C(=O)O)cc(=O)c2c1 ?
HTT aggregate: inactive; ALDH1A1 inh-1: inactive; IMPase inh: inactive; HPGD inh: inactive; IMPase Li cell: inactive; HTT ATP protect: inactive[0.074 µM]

How did O=C(c1cnccn1)N1CCC2(CC1)CN(c1cccc(-c3ccccc3)c1)C2 do in these assays?
ALDH1A1 inh-1: inactive; HPGD inh: inactive; IMPase Li cell: inactive; HTT ATP protect: inactive

What do the screens show for `O=C(N[C@@H](Cc1ccccc1)C(=O)CCl)OCc1ccccc1`?
ALDH1A1 inh-1: 0.35µM; IMPase inh: inactive; HPGD inh: 11µM; IMPase Li cell: inactive; HTT ATP protect: inactive[1.9 µM]; ALDH1A1 inh-2: 0.25µM

Results for CC(C)CN1C(=O)c2ccc(C(=O)Nc3nccs3)cc2C1=O ?
HTT aggregate: inactive; ALDH1A1 inh-1: 0.45µM; IMPase inh: inactive; HPGD inh: inactive; IMPase Li cell: inactive; HTT ATP protect: inactive; ALDH1A1 inh-2: 0.32µM

Results for COc1ccc(CNC(=O)C(c2ccco2)N(Cc2cccs2)C(=O)Cc2cccs2)cc1 (configuration not stated) ?
HTT aggregate: inactive; ALDH1A1 inh-1: 0.63µM; IMPase inh: inactive; HPGD inh: inactive; IMPase Li cell: inactive; HTT ATP protect: inactive[10 µM]; ALDH1A1 inh-2: 1.3µM

How did CC(=O)NC1C(=O)N(CC(C)C)c2ccccc21 (configuration not stated) do in these assays?
HTT aggregate: inactive; ALDH1A1 inh-1: 0.04µM; IMPase inh: inactive; HPGD inh: inactive; IMPase Li cell: inactive; HTT ATP protect: inactive[10 µM]; ALDH1A1 inh-2: 1µM

Results for COc1ccccc1-n1nnnc1SCC(=O)Nc1cc(C)on1 ?
HTT aggregate: inactive; ALDH1A1 inh-1: 0.71µM; IMPase inh: inactive; HPGD inh: inactive; IMPase Li cell: inactive; HTT ATP protect: inactive[0.074 µM]; ALDH1A1 inh-2: 0.89µM

What do the screens show for `COc1ccc(C)cc1NC(=O)CN1CCN(S(=O)(=O)c2ccc(Cl)cc2)CC1`?
HTT aggregate: inactive; ALDH1A1 inh-1: 0.32µM; IMPase inh: inactive; HPGD inh: inactive; IMPase Li cell: inactive; HTT ATP protect: inactive[1.9 µM]; ALDH1A1 inh-2: 0.14µM
